Screening data: PubChem, ICCB-Longwood Screening Facility, Harvard Medical School
The sample as a whole holds a higher share of hits than the screen did.
Vaccinia pol inh – blocks vaccinia virus processive DNA synthesis; in vitro processive DNA synthesis, absorbance read-out; hits give low values; actives 0.94% (n = 46,000); normalized absorbance, % (concentration not given with the values); in the data active means normalized absorbance mostly below about 85%, no sharp cut-off; inactive means mostly above about 86%
Numbers without * were called inactive; ! = not confirmed by another sample.

What do the screens show for `Cc1nnc(SCc2ccc(F)cc2Cl)c2cc3occc3n12`?
Vaccinia pol inh: 71.7*

Results for Nc1ccc2c(c1)nc(-c1ccccc1)c1cc(N)ccc12 ?
Vaccinia pol inh: 98.5

Results for COc1ccc(CCNC(=O)CSc2nc3cc(OC)c(OC)cc3c3nc(C)nn23)cc1OC ?
Vaccinia pol inh: 103.0

Results for N=C1/C(=C\c2coc3ccccc3c2=O)C(=O)N=C2SC=NN12 ?
Vaccinia pol inh: 45.6*

How did O=C(CSCc1ccc2nsnc2c1)Nc1ccccc1 do in these assays?
Vaccinia pol inh: 99.9

Results for CC(NC(=O)Oc1ccccc1)C(c1cccs1)N1CCN(c2ccccc2)CC1 (configuration not stated) ?
Vaccinia pol inh: 99.2

How did COc1ccccc1/C=C1\SC(=S)N(c2ccccc2)C1=O do in these assays?
Vaccinia pol inh: 100.1

Results for COC(=O)c1ccc(CSc2nnc3n(N)cnn23)cc1 ?
Vaccinia pol inh: 101.1

Results for C=CCN(CC=C)c1nn[nH]n1 ?
Vaccinia pol inh: 59.8*

How did CN(C)c1nc(-c2ccccc2)nnc1-c1ccccc1 do in these assays?
Vaccinia pol inh: 109.4

What do the screens show for `Cc1nn(C)c(Oc2cccc(C(F)(F)F)c2)c1C(=O)O`?
Vaccinia pol inh: 91.1

Results for O=C(c1ccno1)n1nccc1-c1cc(-c2ccccc2)no1 ?
Vaccinia pol inh: 100.5

Results for COC(=O)c1ccc(OCC(O)CNC(C)(C)C)cc1 (configuration not stated) ?
Vaccinia pol inh: 99.5

Results for C(=NCc1ccccc1)c1cn(-c2ccccc2)nc1-c1cccnc1 ?
Vaccinia pol inh: 98.2

What do the screens show for `CC(=O)n1c2ccccc2c2nc(N)sc21`?
Vaccinia pol inh: 64.2*

Results for C=C1c2cccc(O)c2C(O)=C2C(=O)[C@]3(O)C(O)=C(C(N)=O)C(=O)[C@@H](N(C)C)[C@@H]3[C@@H](O)[C@H]12 ?
Vaccinia pol inh: 55.2*

How did Cn1c(=O)c(=O)n(C)c2cc(S(=O)(=O)N3CCSc4ccccc43)ccc21 do in these assays?
Vaccinia pol inh: 100.0

What do the screens show for `Cc1nnc(Sc2cc(C(=O)NCCCN3CC(C)CC(C)C3)c3ccccc3n2)s1` (configuration not stated)?
Vaccinia pol inh: 69.3*

What do the screens show for `COc1cccc(-n2c(SCC(=O)NC3CCCC3)nc3c(c2=O)SCC3)c1`?
Vaccinia pol inh: 102.1

Results for c1ccc(-c2cn3c(nc4ccccc43)s2)cc1 ?
Vaccinia pol inh: 80.5*

Results for O=C(O)c1ccccc1NCCO ?
Vaccinia pol inh: 90.0

What do the screens show for `COc1ccc(C2CC(=O)N(CC(N)=O)c3ccccc3S2)cc1OC` (configuration not stated)?
Vaccinia pol inh: 98.7

Results for Cn1ccnc1C(=O)c1cc(-c2ccco2)nc2ccccc12 ?
Vaccinia pol inh: 84.1

How did O=C(COC(=O)c1cccc2ccccc12)c1ccc(F)cc1 do in these assays?
Vaccinia pol inh: 86.4

How did CC(C)[C@@H]1NC(=O)[C@H](Cc2ccccc2)NC(=O)[C@@H](CC(=O)O)NC(=O)CNC(=O)[C@H](CCCN=C(N)N)NC1=O do in these assays?
Vaccinia pol inh: 100.8

How did NNc1ccc(Cl)c(Cl)c1 do in these assays?
Vaccinia pol inh: 85.1

Results for [O-]c1n[n+](-c2ccccc2)no1 ?
Vaccinia pol inh: 100.5

What do the screens show for `O=C(Nc1cccc2c1CCCC2)N1c2ccccc2Sc2ccccc21`?
Vaccinia pol inh: 100.1

Results for Oc1c(Cl)cc(Cl)cc1/C=N/c1nc2c(s1)CCCC2 ?
Vaccinia pol inh: 97.1

How did C=CCN1C(=O)/C(=C\c2ccccc2O)SC1=S do in these assays?
Vaccinia pol inh: 99.6

What do the screens show for `Cc1c2c(cc3c4c(c(=O)oc13)CCCC4)CN(CCc1ccc(F)cc1)CO2`?
Vaccinia pol inh: 105.9

How did COC(CNC(=O)c1cc(Sc2nnc(C)s2)nc2ccccc12)OC do in these assays?
Vaccinia pol inh: 93.2

How did Cn1c(=NC(=O)c2cc(=O)c3ccccc3o2)sc2cc(Br)ccc21 do in these assays?
Vaccinia pol inh: 100.7

Results for CN1C=C/C(=C\c2cc[n+](C)c3ccccc23)c2ccccc21 ?
Vaccinia pol inh: 83.8*

Results for C[n+]1ccc(/C=C/c2ccccc2O)c2ccccc21 ?
Vaccinia pol inh: 99.9

How did COc1cc2c(cc1OC)C(c1ccccc1)CC(=O)N2 (configuration not stated) do in these assays?
Vaccinia pol inh: 85.0

How did N#Cc1ccccc1CSc1nsc(SCc2ccccc2C#N)c1C#N do in these assays?
Vaccinia pol inh: 98.8

What do the screens show for `CCn1c(NCc2ccccn2)nc2ccccc21`?
Vaccinia pol inh: 112.8

What do the screens show for `Cc1cc(C)nc(NC(N)=NCc2ccccc2)n1`?
Vaccinia pol inh: 97.7

How did Cc1ccc(N(CC(O)Cn2c3ccccc3c3ccccc32)S(=O)(=O)c2ccccc2)cc1 (configuration not stated) do in these assays?
Vaccinia pol inh: 100.6

What do the screens show for `Cc1cc(-c2nc(-c3ccnn3S(=O)(=O)c3cccc(C(F)(F)F)c3)cs2)no1`?
Vaccinia pol inh: 101.0

What do the screens show for `CC(=O)N1CCc2c(sc(NC(=O)/C=C/c3ccccc3)c2C(N)=O)C1`?
Vaccinia pol inh: 102.7

How did O=C(Sc1ccc(Cl)cc1)c1ccc(-c2cccs2)s1 do in these assays?
Vaccinia pol inh: 99.0

How did O=C(O)CN1C(=O)S/C(=C\c2ccc(Br)cc2)C1=O do in these assays?
Vaccinia pol inh: 93.5
